The whole screen tested about 13,000 compounds, of which about 3,200 (25%) showed an effect of 50% or more. Some of the results follow.
system: P. falciparum stage V gametocytes; design: BacTiter-Glo ATP luminescence viability of purified stage V gametocytes in 384-well plates, per cent inhibition versus DMSO; conditions: 48 h, 5 µM; inhibitor

Row | Structure (SMILES) | % Inhibition
1 | COc1ccc2nc3cc(Cl)ccc3c(NCCCO)c2c1 [TCMDC-124144] | 20.12%
2 | COCCN1CCN(Cc2ccc(-c3ccc(-c4nc5c(C)cccc5[nH]4)s3)cc2)CC1 [TCMDC-133021] | 2.979%
3 | N#Cc1cc(C(=O)Nc2ccccc2)c(N)nc1SCC(=O)NC(c1ccccc1)c1cccs1 (centres unmarked) [TCMDC-124880] | -24.84%
4 | CN1CCN(c2cc3c(cc2Br)CCN3C(=O)Nc2ccc(-c3cnc4ccccc4c3)cc2)CC1 [TCMDC-139280] | 14.3%
5 | Cc1cc2nc(-c3ccc(C(=O)NCc4cccc(C(F)(F)F)c4)cc3)[nH]c2cc1C [TCMDC-140431] | -14.71%
6 | CC1(C)N=C(N)N=C(N)N1OCCc1ccc(N)cc1 [TCMDC-131632] | 14.77%
7 | OC(CNc1ccnc(Nc2cccc(Cl)c2)n1)c1ccccc1C(F)(F)F (centres unmarked) [TCMDC-136578] | -37.8%
8 | O=C(Nc1ccc(Oc2ccccc2)cc1)N1CCC(CN2CCC(c3c[nH]c4ccccc34)CC2)CC1 [TCMDC-140194] | 35.38%
9 | CC(=O)N1N=C(c2ccc(Cl)cc2)Sc2c1nc(C1CCCCC1)n2C(C)=O [TCMDC-125191] | 45.01%
10 | CCCCNc1ccc(C(=O)NC2CCN(C[C@H](O)c3ccnc4ccc(OC)cc34)CC2)cc1 [TCMDC-141038] | -7.518%
11 | O=C(/C=C/c1ccc(Cl)c(Cl)c1)NCCCCCN1CCCC(C(=O)Nc2cccc(Cl)c2)C1 (centres unmarked) [TCMDC-136122] | -10.14%
12 | CN(C)CCNCc1ccc(-c2cccc(-c3nc4ccccc4[nH]3)c2)cc1 [TCMDC-132539] | 20.35%
13 | CCn1c(-c2nonc2N)nc2c(C#CC(C)(C)O)ncc(OCCNCCc3ccc(OC)cc3)c21 [TCMDC-136364] | 100.7%
14 | Cc1ccc2nc(Nc3ccc(Nc4nc5ccc(C)cc5[nH]4)c(C)c3)[nH]c2c1 [TCMDC-131952] | -70.19%
15 | CN1CCC(NCc2cccc(-c3cnc(NCc4ccccc4)nc3)c2)CC1 [TCMDC-134119] | 58.9%
16 | NC(N)=NN=CC(=O)Nc1ccc(Cl)c(C(F)(F)F)c1 [TCMDC-137561] | 9.011%
17 | Cc1cccc(OCC2CCN(c3ncc(C(=O)NC4CC4)cc3Cl)CC2)c1 [TCMDC-134058] | 0.6256%
18 | CC(=O)N[C@@H]1c2cc(C(C)=O)ccc2OC(C)(C)[C@@H]1O [TCMDC-139001] | 15.15%
19 | Cc1c(C(=O)NCc2ccncc2)sc2nc(-c3cccc([N+](=O)[O-])c3)cn12 [TCMDC-124992] | -38.46%

Row | Structure (SMILES) | % Inhibition
20 | CCN(CC)Cc1cc(Nc2c3ccc(Cl)cc3nc3cccc(OC)c23)ccc1O [TCMDC-139222] | 106.6%
21 | Cc1cccc(CNc2nc(C)cc(NCCC(=O)Nc3ccccc3)n2)c1 [TCMDC-134885] | 25.97%
22 | COc1cc2c(cc1CCNCCCCNCCc1cc3c(cc1OC)CCCC3)CCCC2 [TCMDC-137319] | 108.4%
23 | O=c1cc(NCCC(CNCc2cc3ccccc3o2)NCc2cc(Br)cc(Br)c2)[nH]c2ccccc12 (centres unmarked) [TCMDC-140345] | 70.19%
24 | COc1cc(O)c2c(=O)c(OC)c(-c3cccc(Cl)c3OC3O[C@H](CO)[C@@H](O)[C@H](O)[C@H]3O)oc2c1OC (some centres unmarked) [TCMDC-131699] | 3.846%
25 | CCOc1cc(Cc2cnc(N)nc2N)cc(OC)c1OC [TCMDC-137664] | -4.101%
26 | Oc1ccc(Cl)cc1CN1CCC(CCOC(c2ccccc2)c2ccc(Cl)cc2)CC1 (centres unmarked) [TCMDC-136035] | 13.31%
27 | COc1ccc(-c2ccc(CNC(=O)c3ccc(C#N)cc3)c(F)c2)cc1CN1CCCN(C)CC1 [TCMDC-133368] | -37.75%
28 | Cc1c(C)n(C2CCCCC2)c2ncnc(OC3CCN(CC(=O)NC4CC4)CC3)c12 [TCMDC-124853] | 15.8%
29 | COc1ccc(CNC2Cc3ccccc3C2)cc1-c1ccc(S(=O)(=O)NCc2ccccc2)s1 [TCMDC-132252] | 67.04%
30 | CC(C)CNCc1cccc(-c2ccc(CN(C(=O)c3cccs3)C3CCN(Cc4ccccc4)CC3)cc2)c1 [TCMDC-140569] | 103.7%
31 | N#CN1CC[C@@H](NS(=O)(=O)Cc2ccc(Cl)c(Cl)c2)C1 [TCMDC-133787] | 27.55%
32 | COc1cc2c(c(Cl)c1OC)CCN(C(=O)C(F)(F)F)CC2c1ccccc1 (centres unmarked) [TCMDC-132071] | 93.25%
33 | Cc1cc(NC(=O)c2ccc(-c3ccccc3)cc2)no1 [TCMDC-123478] | 45.67%
34 | CCCC(C)Nc1nc(C)cc(N[C@@H](Cc2ccccc2)C(=O)Nc2ccccc2)n1 (some centres unmarked) [TCMDC-134767] | -30.62%
35 | COc1ccccc1C(C)NCC(=O)Nc1cccc(C(=O)Nc2cccc(C(F)(F)F)c2)c1 (centres unmarked) [TCMDC-124871] | 31.1%
36 | CN1CCN(c2ccnc3cc4c(cc23)N(C(=O)Nc2ccc3c(c2)CCCC3=O)CC4)CC1 [TCMDC-139372] | 0.5076%
37 | N#Cc1ccc(C2CCN(CC[C@H](N)Cc3ccc(Cl)s3)CC2)cc1 [TCMDC-132358] | 63.71%
38 | c1ccc(-c2cccnn2)cc1 [TCMDC-123929] | -43.62%

Reference: PMC4552634, “A New Set of Chemical Starting Points with Plasmodium falciparum Transmission-Blocking Potential for Antimalarial Drug Discovery” (PLoS ONE, 2015)
